Hit rate of the full screen: of about 52,000 compounds, about 4,300 (8.3%) were called active. This excerpt belongs to a sample that is enriched for actives. Unmarked numbers belong to inactive results. Rule as the data show it: active = survival mostly below about 52% (no sharp cut-off); inactive = mostly above about 56%.

This experiment has as its system DeltatarO mutant. The experiment is described as follows: growth inhibition of S. aureus wild type versus tarO mutant, primary screen, teichoic acid synthesis inhibitors, RN4220, OD600 (AID 463173). To be noted: OD600, 18 h, stronger effect = lower value, screened at 18.75 µg/mL (by protocol).
Turning to `CN(C)c1ccc(/C=N/NC(=O)c2ccccc2)cc1`, the survival was 95%. As to `CN(C)c1ccc(CNC(=O)CN2C(=O)CCn3nc(-c4cn(C)c5ccccc45)cc32)cc1`, the survival was 54%. With `COc1ccccc1C(=O)NC(=O)Nc1ccc(-c2cc(C(F)(F)F)nn2-c2ccccc2)cc1`, the survival was 30% (active). In the case of `CS(=O)(=O)c1ccccc1-c1nnc(NC(=O)c2ccc3c(c2)OCCO3)o1`, the survival is -4% (active).

As to `CCCOc1ccc(-c2nc(N3CCC(C)CC3)c3ccccc3n2)cc1`, the survival is -1% (active). Next, `COc1cccc(C2CC(=O)N(c3ccc(F)cc3)C3=C2C(=O)OC3)c1OC` (stereo not drawn): 75%. Then `COc1ccccc1NC(=O)C1=C(C)Nc2nc(SC)nn2C1c1ccccc1Cl` (stereo not drawn), with 87%; and `CCOc1ccccc1CNC(=O)c1ccc2c(c1)sc1nc(-c3ccccc3)cn12`, with 67%.

As to `CCCSc1ncc(Cl)c(C(=O)Nc2sc3c(c2C(=O)NCCOC)CCCC3)n1`, the survival was 92%.

`COc1cc(OC)cc(-c2nc3n(n2)C(c2ccccc2F)C(C(=O)Nc2cccnc2)=C(C)N3)c1` (stereo not drawn): the survival was 45% (active).

Take `CCOc1ccc(S(=O)(=O)N(CC(=O)Nc2ccc3c(c2)OCO3)c2ccccc2)cc1`: the survival was 72%. Then `CCOc1ccc(-c2nnc(SCC(=O)NC3CCCCC3)nc2-c2ccc(OCC)c(OC)c2)cc1OC`, with 78%. Turning to `O=C(Nc1ccccc1C(=O)OCc1cc(=O)n2c3c(sc2n1)CCCC3)c1ccc(F)cc1`, the survival was 106%. Then `CC(=O)c1ccc(NC(=O)CSc2ccc3nnc(CCNS(=O)(=O)c4ccc(C)cc4)n3n2)cc1`, with 67%. Next, `Cc1cccc(Cn2cc(C(=O)Nc3cc(F)ccc3F)ccc2=O)c1`: 74%. Then `O=S(=O)(c1ccccc1)n1nc(-c2ccco2)nc1NCc1ccccc1`, with 71%; and `CC1(c2ccc(Cl)cc2Cl)OCC(Cn2cncn2)O1` (stereo not drawn), with 83%. As to `CCc1ccccc1NC(=O)c1cnc(N2CCCCC2)c2ccccc12`, the survival was 96%. As to `CCN(CCCNC(=O)CSc1cc(=O)n(C)c2cc(Cl)ccc12)c1cccc(C)c1`, the survival was 90%.

Take `CCOc1cccc2sc(NC(=O)c3ccc(S(=O)(=O)N4CCCc5ccccc54)cc3)nc12`: the survival is 74%. For `Cc1ccc(CSc2ncc(Cl)c(C(=O)NCc3ccccc3)n2)cc1`, the survival was 79%. Next, `CCOc1ccc(CNC(=O)Cn2cc3c(n2)-c2c(oc(C(=O)N4CCOCC4)c2C)CC3)cc1`: 72%; `Cc1cccc(NC(=O)CSc2cn(CC(=O)N3CCCC3)c3ccccc23)c1C`: 99%. Next, `Cc1ccc(Cl)cc1NC(=O)c1csnn1`: 78%; `Cc1cc(C)cc(OCCCn2c(-c3ccc(Cl)cc3)nc3ccccc3c2=O)c1`: 58%; `COc1ccc(CNS(=O)(=O)c2cc(Br)cc3c2N(C(C)=O)C(C)C3)cc1` (stereo not drawn): 131%. Next, `CCOc1ccccc1N(CC)C(=O)c1noc2c1COc1ccc(C)cc1-2`: 67%; `COc1ccc(C(=O)Nc2nc3ccccc3n2CCOc2ccc(Cl)cc2)cc1`: -5% (active).

As for `COc1ccc(N=Nc2c(N)n[nH]c2N)cc1`, the survival is 1% (active). Next, `CC1=C(c2ccc(C)cc2)S(=O)(=O)N(Cc2ccc(C(=O)NCc3ccccc3F)cc2)C1=O`: 80%; `CCOC(=O)c1oc2c(c1C)-c1nn(Cc3ccc(Cl)cc3)cc1CC2`: 16% (active). Next, `CCOc1ccccc1CNC(=O)CN1C(=O)CCCc2ccccc21`: 86%. On to `CCC(C(=O)N1CCN(c2ccccn2)CC1)c1ccccc1` (stereo not drawn), for which the survival is 75%. Then `COc1cccc(NC(=O)CCc2c(C)nc3nc(CNC(=O)c4cccc(F)c4)nn3c2C)c1`, with 76%. Then `CC1CCN(S(=O)(=O)c2ccc3c(c2)N(CC(=O)NC(C)C)C(=O)CO3)CC1`, with 76%; and `COc1ccc(-c2nc(CSCC(=O)NCCc3ccc(OC)c(OC)c3)c(C)o2)cc1`, with 79%.

Take `COc1cccc(Cn2nnc3c(=O)[nH]c(C4CCCN(C(=O)c5ccc(C)cc5)C4)nc32)c1` (stereo not drawn): the survival was 90%. With `Cc1cc(C)cc(NC(=O)CCn2cnc3ccccc3c2=O)c1`, the survival is 77%. Then `COc1ccc(-c2nc(S(=O)(=O)c3ccc(C)cc3)c(NCc3ccccc3)o2)cc1`, with 67%. `O=C(COc1ccccc1)Nc1nnc(S(=O)(=O)N2CCCC2)s1`: the survival is 39% (active). Next, `CCn1c(=O)cc(OCC(=O)NCc2ccccc2OC)c2ccccc21`: 60%; `COc1cccc(-c2cc(C(=O)Nc3cc(C)nn3-c3ccccc3)no2)c1`: 74%. Consider `Cc1cccc(C)c1OCc1nc2c3cnn(-c4ccccc4Br)c3ncn2n1`, for which the survival was 69%.

With `Cc1ccc(C)c(Cn2nnc(C(=O)NCc3ccc(Cl)cc3Cl)c2N)c1`, the survival was 62%. Next, `CCOc1ccc(CCNC(=O)c2cnc3c(-c4ccccc4)c(C)nn3c2C)cc1OCC`: 20% (active); `O=C1C2=C(Nc3ccccc3SC2c2c(F)cccc2Cl)c2ccccc21` (stereo not drawn): 94%. Take `C=CCc1cccc2cc(C(=O)Nc3ccc(F)cc3)c(=O)oc12`: the survival is 44% (active). Then `O=C(O)CCSc1nc2ccccc2o1`, with 87%; and `CCOC(=O)/C(C#N)=C/c1ccc(-c2ccc(Br)cc2)o1`, with 81%; and `COc1ccc(NC(=O)CCn2c(-c3ccc(F)cc3)cc(C(C)=O)c2C)c(OC)c1`, with 124%. For the compound `CC(C)COC(=O)/C(C#N)=C\c1ccc(-c2ccccc2Cl)o1`, the survival was 67%. Then `CCSc1nc2c([nH]c3ccccc32)c(=O)n1-c1ccc(F)cc1`, with 87%. Next, `CCCCN(CC)CCNC(=O)Cn1cnc2sc(C)c(S(=O)(=O)N3CCC(C)CC3)c2c1=O`: 69%; `CCCOc1ccc(C(=O)Nc2cccc(-c3nc4ccccc4[nH]3)c2)cc1`: 28% (active). Then `CC(=O)Nc1ccc(NC(=O)CSc2nc3ccccc3nc2N2CCCCC2)cc1`, with 57%. With `CCOc1ccccc1NS(=O)(=O)c1ccc(N2CCCCS2(=O)=O)cc1`, the survival was 97%. Next, `COc1ccc(N(CC(=O)Nc2cccc(C(C)=O)c2)S(=O)(=O)c2ccccc2)c(OC)c1`: 48% (active). `CC(=O)Nc1cccc(NC(=O)CSc2ccc(-c3sc(-c4ccccc4)nc3C)nn2)c1`: the survival was -14% (active). Next, `Cc1ccc(CNC(=O)CCc2nc3cccnc3n2Cc2ccccc2)cc1`: 74%; `CCc1nnc(NC(=O)c2nc(SCc3ccccc3F)ncc2Cl)s1`: 31% (active); `CCC(=O)N(Cc1nc2ccccc2c(=O)[nH]1)Cc1ccccc1OC`: 90%.

Turning to `O=C1CCC(=O)N1CC(=O)N1CCCc2ccccc21`, the survival was 85%.

Consider `CC1CCN(c2ccc(NC(=O)c3cccc(Cl)c3)cc2C(=O)O)CC1`, for which the survival was 87%. Then `CCC(Sc1nnc2c(n1)[nH]c1ccccc12)C(=O)Nc1ccccc1OC` (stereo not drawn), with 56%. Next, `Cc1cccn2c(=O)cc(COc3cccc(NC(=O)c4ccccc4F)c3)nc12`: -5% (active); `Cc1ccc(C(=O)N2CCN(c3ccccc3)CC2)cc1`: 87%; `O=C(CNS(=O)(=O)c1ccc(Cl)cc1)NN=C1CCCCC1`: 92%. Then `Cc1ccc(S(=O)(=O)N2CCC(C(=O)NCc3ccccc3Cl)CC2)cc1`, with 74%; and `CCOCCc1nn2c(=O)cc(COC(=O)c3ccco3)nc2s1`, with 88%. With `COc1ccccc1NC(=O)CSc1nc(-c2ccccc2F)nc2cc(=O)[nH]n12`, the survival is 71%. Then `O=C(NCc1cccc(Cl)c1)c1cccn1-c1nnc(N2CCCC2)s1`, with 37% (active); and `CCOC(=O)CSc1nnc(-c2ccc(OC)cc2)o1`, with 66%. `CCc1ccc(NC(=O)CN2C(=O)CC(c3ccccc3)Sc3ccccc32)cc1` (stereo not drawn): the survival is 113%. Next, `COc1ccc(-c2nnc(SCC(=O)Nc3ccc(Cl)cc3)s2)cc1`: 84%.

Turning to `Cc1cccc(-n2cnc3cc(C(=O)NCc4ccccc4Cl)ccc32)c1`, the survival was 72%. Then `COc1cc(NC(=O)C2CCN(S(=O)(=O)c3ccc4c(c3)oc(=O)n4C)CC2)cc(OC)c1`, with 102%. Then `O=C(CCCCn1c(=O)c2ccccc2n(Cc2ccccc2Cl)c1=O)NCc1ccc2c(c1)OCO2`, with 78%. Then `COc1ccccc1OCC(=O)NCC1(N(C)C)CCCCC1`, with 91%; and `CCN1CCSc2ccc(C(=O)NCc3ccc(F)cc3)cc21`, with 97%.

As for `O=C(NCc1ccc(Cl)cc1)C1CCCN(C(=O)c2cnn(-c3ccc(F)cc3)c2-n2cccc2)C1` (stereo not drawn), the survival is 73%.

With `Cc1ccc(-n2c(SCC(=O)Nc3ccc4c(c3)OCO4)nc3c([nH]c4ccccc43)c2=O)cc1`, the survival was 128%. Next, `CCOC(=O)c1cc(-c2ccc(C)cc2)n(CC(=O)Nc2ccc(OC)cc2OC)c1C`: 97%; `COc1ccc(CN2C(=O)N(c3ccc(F)cc3)C(=O)C2CC(=O)Nc2ccccc2)cc1` (stereo not drawn): 77%; `Cc1cccc(NC(=O)c2c(NC(=O)c3ccco3)sc3c2CCC(C(C)(C)C)C3)c1` (stereo not drawn): 85%. With `Cn1c(=O)[nH]c(=O)c2[nH]c(NCCO)nc21`, the survival is 80%. Next, `O=C(Cn1ncc2c3ccccc3n(Cc3ccccc3F)c2c1=O)N1CCCCC1`: 120%; `O=C(c1cccn1-c1nnc(N2CCCCC2)s1)N1CCN(c2ccccc2)CC1`: 0% (active). Next, `COc1ccccc1N1CCN(C(=O)C(CCSC)NS(=O)(=O)c2ccc3c(c2)oc(=O)n3C)CC1` (stereo not drawn): 87%; `Nc1ccc(Cc2nc3ccccc3[nH]2)cc1`: 86%; `COc1cccc(C(=O)Nc2ccc3nc(SCC(=O)N4CCOCC4)sc3c2)c1`: 65%. Then `CCOC(=O)c1c(C)oc2ccc(N(C(C)=O)S(=O)(=O)c3c(C)cc(C)cc3C)cc12`, with 168%; and `Cc1ccc(-n2cnc3cc(C(=O)NCc4ccccc4Cl)ccc32)c(C)c1`, with 37% (active). As for `Cc1cn(C)c(CC(=O)NCc2cccc(Cl)c2)c1C(=O)O`, the survival is 20% (active). Next, `O=C(Nc1sc2c(c1C(=O)NCC1CCCO1)CCC2)c1cc(=O)c2cc(Cl)ccc2o1` (stereo not drawn): 43% (active). Then `Cc1cccc(N2CCN(S(=O)(=O)c3nnc(NC(=O)c4ccc(Cl)cc4)s3)CC2)c1`, with 54%; and `O=C1CCSc2ccc(S(=O)(=O)Nc3cccc(C(F)(F)F)c3)cc2N1`, with -2% (active). With `C#CCN1CCOCC1`, the survival is 99%. Then `COc1ccc(OC)c(S(=O)(=O)N2CCC(n3c(C)nc4cccnc43)CC2)c1`, with 73%.
